Assay results: paper PMC5540273 (PLoS ONE, 2017)

Columns and labels:
Conditions in all cases: concentration: 1 μM, replicates: in singlicate; n = 1
[1] = test system: AAK1
[2] = test system: ABL1-nonphosphorylated
[3] = test system: ABL1-phosphorylated
[4] = test system: ABL2
[5] = test system: ACVR1B
[6] = test system: ACVR1
[7] = test system: ACVR2A
[8] = test system: ACVR2B
[9] = test system: ACVRL1
[10] = test system: T1, ADCK3
T1 construct: gene CABC1

[11] = test system: ADCK4
[12] = test system: AKT1
[13] = test system: AKT2
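Also: KINOMEscan kinase panel screen.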

SMILES	%Inh [1]	%Inh [2]	%Inh [3]	%Inh [4]	%Inh [5]	%Inh [6]	%Inh [7]	%Inh [8]	%Inh [9]	%Inh [10]	%Inh [11]	%Inh [12]	%Inh [13]
Cl.c1ccc(Cn2ccc3cc(Nc4ncnc5ccccc45)ccc32)cc1 [GW275568]	17%	0%	30%	0%	0%	10%	2%	16%	0%	24%	4%	3%	12%
Cl.Cl.c1ccc(-c2cc3ccncc3cc2OC2CCNCC2)cc1 [GSK1122999]	27%	0%	0%	8%	0%	22%	0%	0%	0%	22%	42%	0%	0%
O=C(CCO)NCCn1ccc2ncnc(Nc3ccc(Oc4cccc(C(F)(F)F)c4)c(Cl)c3)c21	0%	24%	12%	0%	0%	0%	0%	0%	0%	3%	0%	0%	0%
CCC(CC)(CC)n1cnc2c(N)ncnc21 [SKF-97620]	0%	27%	6%	1%	10%	0%	0%	0%	0%	0%	9%	11%	0%
FC(F)(F)c1ccc(-c2nn3ncccc3c2-c2ccnc(Nc3cccc(C(F)(F)F)c3)n2)cc1 [GW828205]	1%	47%	30%	16%	24%	0%	6%	19%	10%	23%	0%	0%	0%
CCn1c(-c2ccncc2)nc2cnccc21 [SB-735216]	0%	26%	0%	0%	14%	40%	0%	4%	0%	15%	6%	0%	0%
COc1ccc(-c2oc3ncnc(N)c3c2-c2ccc(OC)cc2)cc1 [SB-589132]	6%	21%	10%	20%	0%	21%	0%	0%	12%	12%	55%	0%	0%
Fc1cccc(COc2ccc(Nc3ncnc4cc[nH]c34)cc2Cl)c1	4%	19%	21%	10%	12%	19%	0%	3%	16%	1%	17%	0%	0%
Cc1ccc(C)c(NC(=O)NCCNc2ccnc(Nc3ccc(F)cc3)n2)c1 [GSK1379878]	63%	0%	0%	0%	0%	0%	0%	0%	0%	0%	10%	0%	0%
Fc1ccc(-c2ncn(CCCNCc3ccccc3)c2-c2ccncc2)cc1	16%	25%	15%	12%	10%	2%	0%	0%	17%	0%	0%	19%	12%
Cl.O=S(=O)(c1cccc(F)c1)c1ccc(Nc2ncnc3cc(Br)sc23)cc1Cl [GSK306886]	16%	0%	0%	0%	0%	18%	0%	0%	7%	11%	22%	0%	3%
Fc1ccc(Nc2nccc(-c3c(-c4ccc(Cl)cc4)nn4ncccc34)n2)cc1F [GW829058]	0%	0%	17%	19%	20%	0%	0%	0%	0%	0%	0%	18%	9%
CCc1nc(-c2cccc(C)c2)c(-c2ccnc(NC(=O)c3ccccc3)c2)s1	2%	24%	0%	27%	12%	0%	0%	0%	0%	17%	20%	0%	13%
O=C(c1ccc(-c2cc(-c3c[nH]nc3-c3ccccn3)ccn2)cc1)N1CCCC1 [GW792479]	12%	74%	59%	0%	77%	0%	11%	22%	0%	27%	0%	2%	0%
CSc1ccc(NC2=C(c3ccccc3Cl)C(=O)NC2=O)cc1 [SB-342411]	24%	0%	0%	3%	0%	0%	0%	0%	0%	16%	0%	0%	11%
CNc1nccc(-c2c(-c3ccc(F)cc3)ncn2CCCN2CCOCC2)n1 [SB-222516]	0%	23%	0%	12%	19%	8%	4%	4%	15%	1%	0%	18%	0%
